The list is not random: actives were taken first. Their share in the collection is about 7.5%.
FLuc counter = firefly luciferase modulation, counter-screen for miR-21 project. purified FLuc, Km substrates, luminescence inhibition. Potency, µM (highest dose often 57.5 µM), inactives show at the highest dose activity change, negative = inhibition, most hits filed as inhibitors. 360,000 tested, 6.9% active;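 further: plate controls were vehicle for no effect and reference inhibitor for full effect; nearly all actives have a fitted effect of over 55% in size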
Target sequence (P08659 whole entry, looked up): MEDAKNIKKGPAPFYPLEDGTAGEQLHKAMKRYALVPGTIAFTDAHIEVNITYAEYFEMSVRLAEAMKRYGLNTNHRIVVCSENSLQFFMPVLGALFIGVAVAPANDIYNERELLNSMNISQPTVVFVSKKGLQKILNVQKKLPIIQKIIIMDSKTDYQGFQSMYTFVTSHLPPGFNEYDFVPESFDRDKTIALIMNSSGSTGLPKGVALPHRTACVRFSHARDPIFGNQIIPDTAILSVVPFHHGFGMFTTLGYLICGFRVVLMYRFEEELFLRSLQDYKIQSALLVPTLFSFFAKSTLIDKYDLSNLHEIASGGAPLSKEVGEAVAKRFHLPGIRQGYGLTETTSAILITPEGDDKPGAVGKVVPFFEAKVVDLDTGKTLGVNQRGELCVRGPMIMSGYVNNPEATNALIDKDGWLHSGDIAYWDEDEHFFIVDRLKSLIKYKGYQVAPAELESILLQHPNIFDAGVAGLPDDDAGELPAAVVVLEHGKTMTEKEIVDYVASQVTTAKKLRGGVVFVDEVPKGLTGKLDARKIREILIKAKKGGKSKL
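Purified P. pyralis luciferase, 10 nM final, with Km-level 10 uM D-luciferin and 10 uM ATP in 50 mM Tris acetate pH 7.5, 10 mM Mg acetate, 0.01% Tween-20, 0.05% BSA; 6-point qHTS titration about 60 µM downward; luminescence read.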
Rab9 promoter act = activates the Rab9 promoter; 320,000 tested, 2.8% active; Potency, µM (highest dose often 9.22 µM), inactives show at the highest dose activation, negative = inhibition, usual class: activators; Huh7 Rab9 promoter-luciferase reporter, luminescence, 24 h; further: % of control where 0% means no effect; nearly all actives have a fitted effect of over 60% in size
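Cells were plated at 1500 per well in reduced-serum medium with 10% FBS and left 2 h. Compound in DMSO was then added for 24 h at 37 °C. Reporter signal was read by luminescence after 10 min with luciferase detection reagent.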
ELG1 genotoxic = induces genotoxicity in HEK293T cells with luciferase-tagged ELG1; 330,000 tested, 1.3% active; AID 504466; HEK293T ELG1-luciferase reporter, luminescence, 16 h; Potency, µM (titrated, usually from 46 µM), without a hit: at the highest dose activity change, positive = activation, most hits filed as activators; further: % of control where 0% means no effect; nearly all actives have a fitted effect of over 60% in size
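Step 1: seed 2,000 HEK293T ELG1-luciferase cells per well. Step 2: add compound or DMSO, incubate 16 hr at 37 °C. Step 3: ONE-Glo, 30 min at room temperature, read luminescence.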
SMN2 splice up = SMN2 splice variant enhancement; 210,000 tested, 2.8% active; HEK293 SMN2-luciferase splicing reporter, luminescence, 30-36 h; AID 1458; Potency, µM (highest dose often 46.1 µM), inactives show at the highest dose activity change, positive = activation, usual class: activators; further: % of control where 0% means no effect; nearly all actives have a fitted effect of over 55% in size
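HEK293 cells carry an SMN2 minigene-luciferase reporter in which exon 7 inclusion puts luciferase in frame. Cells were seeded at 2000 cells/well, attached for 10-12 hours, then exposed to compounds for 30-36 hours at 37C before ONE-Glo luminescence.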
NPC1 prom act = activators of NPC1 promoter | Huh7 NPC1 promoter luciferase reporter, 24 h | Potency, µM (series often up to 9.22 µM), inactives show at the highest dose activation, usual class: activators | 320,000 tested, 2.4% active | AID 485313; further: % of control where 0% means no effect; nearly all actives have a fitted effect of over 60% in size
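Stable NPC1-promoter luciferase Huh7 line; cpd (DMSO) 24 h, 37 °C, 5% CO2; Amplite luciferase reagent 10 min RT; luminescence readout. qHTS format.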
Active calls of the source: *; ? = inconclusive; . = no result given; ! = repeats disagree; [ ] = remark or other dose. The call rests on the fitted dose curve; in most records, active means well fitted curve in the direction sought with a large enough effect; inconclusive means small, poorly fitted or top-dose-only effect, or another doubt; inactive means no such curve, though single readings can be large; an effect the other way counts as inactive or inconclusive. Potency means the concentration at half of the fitted maximal effect.

SMILES	FLuc counter	Rab9 promoter act	ELG1 genotoxic	SMN2 splice up	NPC1 prom act
O=C1/C(=C/Nc2ccc3c(c2)OCO3)CCc2ccccc21	0.12µM*	0.28µM*	?	-76%	0.89µM*
CC(=O)Nc1nc(-c2ccc3ccccc3c2)cs1	1.3µM*	1.1µM*	?	.	0.63µM*
O=C(/C=C/c1ccco1)Nc1nc(-c2ccc(F)c(F)c2)cs1	?	2%	-10%	.	4%
O=C(Cc1ccc(F)cc1)NCCc1csc(-c2cccc(F)c2)n1	-3%	.	.	.	.
Cc1nc(-c2cc(-c3nc(-c4ccc(C(F)(F)F)cc4)no3)no2)cs1	3%	0%	-2%	.	-3%
Clc1cccc(-c2ccc(C=Nc3ccc(N4CCOCC4)cc3)o2)c1Cl	3.4µM*	0%	1%	.	1%
COc1ccc2nc(NC(=O)CSc3nnc(C)s3)sc2c1	?	?	21µM*	26%	2.5µM*
CCN(C(=O)Cc1cccs1)c1nnc(-c2cc(OC)c(OC)c(OC)c2)s1	0%	-1%	?	25µM*	-2%
CN(Cc1ccco1)S(=O)(=O)c1nnc(NC(=O)c2cccc(Cl)c2)s1	27µM*	25%	-2%	.	29%
Cc1nn2c(NCCN3CCOCC3)c3c(nc2c1-c1ccccc1)CCCC3	1%	-5%	-12%	.	-7%
COC(=O)C1=C(C(=O)OC)[C@@H]2N(Cc3ccccc3)c3ccccc3[C@@]23C[C@@H](C(=O)OC)N(C(C)=O)C3=N1	3%	-3%	0%	4%[9.22 µM]	-6%
Oc1ccccc1/C=N/NC1=NCCCCC1	13µM*	2.2µM*	?	13µM*	1.4µM*
COc1cccc(NC(=O)CN(C)C(=O)c2oc3c(ccc4ccccc43)c2C)c1	-1%	-4%	-2%	.	0%
Cc1cc(-c2cccc([N+](=O)[O-])c2)nc2ccc3ccccc3c12	2.7µM*	?	9%	-14%	?
CCN(CC)C(=O)Cn1cc(C(=O)C(=O)NCCCN2CCOCC2)c2ccccc21	1%	9%	3%	.	2%
N/C(Cc1ccc(Cl)c(Cl)c1)=N\OC(=O)c1cccs1	-12%	0%	0%	9%	-3%
O=C(Nc1ccncc1)c1ccc2c(c1)OCCO2	17µM*	9%	5%	-26%	0%
CCCCOc1ccc(CSc2nncn2N)cc1	?	?	?	26%	?
Cc1cnc(NC(=O)c2ccc3c(c2)C(=O)N(Cc2cccnc2)C3=O)s1	1.7µM*	2%	4%	.	3%
Cc1ccccc1-n1c(C)nnc1SCc1nc2ccccc2s1	4.8µM*	28%	?	2%	15%
CCC(=O)c1cn(CC(=O)NCC2CCCO2)c2ccccc12 (stereo not given)	3%	-5%	6%	2%	10%
COC(=O)[C@H](Cc1ccccc1)NC(=O)c1cc(COc2c(F)cccc2F)on1	19µM*	?	?	.	?
CCc1nc(-c2cc3ccc(C)cc3[nH]c2=O)no1	15µM*	?	?	?	25%
COCCn1c(C)cc(C(=O)COC(=O)c2ccc(Cl)c(S(N)(=O)=O)c2)c1C	0.76µM*	0.5µM*	0.58µM*	.	0.5µM*
O=C(Nc1ccccc1NC(=O)c1ccccc1F)c1ccccc1F	-1%	11%	-1%	.	1%
SMILES	FLuc counter	Rab9 promoter act	ELG1 genotoxic	SMN2 splice up	NPC1 prom act
COc1ccc(OCCOc2ccc(C)nc2[N+](=O)[O-])cc1	24µM*	?	?	?	?
CN(C)/C=C(/C(=O)c1ccc(Cl)cc1)n1cncn1	6%	2%	-8%	-11%	-5%
Cc1ccc(S(=O)(=O)N2CC=C(C(=O)NC3CCCC3)CC2)cc1	-1%	0%	-2%	.	0%
O=C(c1cc(COc2ccc(F)cc2F)on1)N1CCN(C(=O)c2ccco2)CC1	-12%	-3%	-8%	.	0%
Cc1ccc(/C=N/NC(=O)c2ccco2)s1	15µM*	3.2µM*	?	?	3.2µM*
COc1cc(CC(=O)Nc2ccc3nc(C)sc3c2)cc(OC)c1OC	0%	-12%	-2%	-16%	-3%
COC(=O)c1cc(Cl)c(NC(=O)c2cc3ccccc3o2)cc1OC	-6%	1.8µM*	0%	5%	?
CCOc1ccc(C2c3[nH]c4ccccc4c3CCN2C(=O)CSCc2ccc(F)cc2)cc1 (stereo not given)	-2%	.	.	.	.
O=C(COC(=O)CCC(=O)c1ccc2c(c1)OCCO2)NCc1ccc2c(c1)OCO2	11µM*	5%	10%	8%	-1%
COc1ccc(S(=O)(=O)Nc2ccc(-c3ccc(N4CCCC4)nn3)cc2)cc1C	-3%	2%	2%	.	1%
CCOc1ccccc1-c1cc(C(=O)N/N=C/c2ccc3c(c2)OCO3)c2ccccc2n1	-16%	2%	2%	29%	1%
CCOC(=O)C(=O)NCc1ccc(/C=C2/N=C(C)C(C(=O)OCC)=C2O)o1	-8%	-13%	4%	.	0%
COc1ccc(C(=O)Nc2cccc(/C=C/c3nc4ccccc4c(=O)[nH]3)c2)cc1	?	3.2µM*	-4%	.	27%
CCOc1ccc(OCc2ccc(C(=O)N/N=C(\C)c3ccccn3)cc2)cc1	12µM*	-9%	?	-84%	-2%
COc1ccc(S(=O)(=O)N(C)CC(=O)NC2CCCCC2)cc1Cl	0%	-3%	-1%	-17%	-2%
COc1ccc2oc(=O)c(/C(C)=N/Nc3ccccc3)cc2c1	24µM*	-7%	-1%	-26%	-1%
COc1ccc(/C=C(/NC(=O)c2ccccc2)C(=O)N/N=C/c2ccncc2)cc1	0%	2%	1%	-9%	-1%
O=C1c2sc3nc4ccccc4n3c2C(=O)N1c1ccccc1Cl	?	14%	1%	?	-3%
CCn1c(-c2ccc(N(C)C)cc2)nc2ccccc21	0.85µM*	?	2%	13µM*	?
CCOC(=O)c1cc(-c2ccc(C)cc2)n(CC(=O)Nc2cccc(C(C)=O)c2)c1C	-2%	.	.	1%	.
CN(C(=O)COC(=O)c1nc(Cl)ccc1Cl)c1ccccc1	-1%	4%	6%	.	3%
O=C(N/N=C/c1ccccn1)c1ccc(NC(=O)c2cccc([N+](=O)[O-])c2)cc1	?	9%	-4%	1%	6%
O=C(NCCN1C(=O)C2C3C=CC(C3)C2C1=O)Nc1cccnc1 (stereo not given)	-3%	-4%	4%	-24%	1%
O=C(Oc1cccnc1)c1ccc([N+](=O)[O-])cc1	-2%	-3%	0%	-6%	1%
O=C(COc1ccccc1Br)NC(=O)NC1CCCC1	12µM*	2.8µM*	?	.	27%
Cc1nc(-c2noc(-c3ccccc3Cl)n2)c(C(F)(F)F)o1	15µM*	29%	18%	.	?
COc1ccc2oc(C(=O)NCCC(C)C)c(C)c2c1	3.4µM*	?	?	11µM*	3.2µM*
Nc1ccn([C@@H]2CC[C@H](CO)O2)c(=O)n1	.	.	.	23%[20.6 µM]	.
O=C(NCc1ccccc1)C(c1ccc(O)cc1)N(C(=O)Cn1nnc(-c2cccs2)n1)c1ccc2c(c1)OCCO2 (stereo not given)	1%	-1%	-4%	9%	-2%
COc1ccc(/C=C2\N=C(c3ccc(C)cc3)OC2=O)cc1	?	4%	0%	.	-2%

Assay outcomes: PubChem, National Center for Advancing Translational Sciences (NCATS)
